# Measurements from publication PMC7862700, “An all-to-all approach to the identification of sequence-specific readers for epigenetic DNA modifications on cytosine”.
# What was measured:
# Experiment in all cases: DAPPL (digital affinity profiling via proximity ligation, sequencing); 10 mM Tris-HCl pH 7.5, 50 mM NaCl, 1 mM DTT, 4% glycerol, room temperature, 30 min; GST-TFs on glutathione beads, 16-mer random dsDNA library, 0.1% formaldehyde crosslink after washing; high values mean tight binding
# Details in all cases: protein: recombinant; tags: N-terminal GST; dsDNA, one strand shown
# FLI1 = molecular target: T1, FLI1 (Homo sapiens, UniProt Q01543 1-452)
# T1 sequence: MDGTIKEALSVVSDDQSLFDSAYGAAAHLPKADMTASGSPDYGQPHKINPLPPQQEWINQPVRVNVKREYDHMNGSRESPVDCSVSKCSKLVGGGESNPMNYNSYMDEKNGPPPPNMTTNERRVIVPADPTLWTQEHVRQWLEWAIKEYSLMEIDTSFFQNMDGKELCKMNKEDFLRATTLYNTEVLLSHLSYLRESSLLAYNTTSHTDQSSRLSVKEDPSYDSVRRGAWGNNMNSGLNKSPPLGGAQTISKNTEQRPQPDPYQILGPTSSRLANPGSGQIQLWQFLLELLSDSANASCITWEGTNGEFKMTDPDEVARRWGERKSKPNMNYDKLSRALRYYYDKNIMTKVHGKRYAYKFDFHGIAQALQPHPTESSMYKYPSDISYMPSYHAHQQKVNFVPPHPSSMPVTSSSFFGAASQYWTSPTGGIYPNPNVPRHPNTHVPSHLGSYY
# How it was run: (§1)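 Sequencing on an Illumina NextSeq500 followed washing, crosslinking with 0.1% formaldehyde, proximity ligation (BsaI/T4 ligase, 1 h, 37 °C) and PCR amplification of pools that had been incubated for 30 min at room temperature with 200 nmole of a random double-stranded 16-mer DNA library in Tris/NaCl/DTT/glycerol buffer. Each pool held DNA-barcoded human transcription factors, expressed in yeast as GST fusions and captured on glutathione beads, plus a tag-only sample. Binding signal is a hexamer's read frequency for a factor divided by its frequency in the tag-only sample.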
# ELK1 = molecular target: T2, ELK1 (Homo sapiens, UniProt P19419 1-428)
# T2 sequence: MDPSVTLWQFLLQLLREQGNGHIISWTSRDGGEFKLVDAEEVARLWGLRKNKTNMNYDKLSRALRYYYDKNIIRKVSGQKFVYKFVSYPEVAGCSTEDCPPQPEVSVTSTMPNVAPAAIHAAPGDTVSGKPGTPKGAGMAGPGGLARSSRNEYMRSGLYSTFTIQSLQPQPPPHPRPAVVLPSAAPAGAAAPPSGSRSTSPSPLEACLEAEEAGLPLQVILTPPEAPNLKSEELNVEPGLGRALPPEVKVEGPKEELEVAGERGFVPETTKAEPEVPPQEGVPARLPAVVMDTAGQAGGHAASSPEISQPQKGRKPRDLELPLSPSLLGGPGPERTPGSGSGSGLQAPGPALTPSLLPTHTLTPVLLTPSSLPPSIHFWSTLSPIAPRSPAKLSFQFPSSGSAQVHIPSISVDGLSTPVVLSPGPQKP
# How it was run: as §1
# GABPA = molecular target: T3, GABPA (Homo sapiens, UniProt Q06546 1-454)
# T3 sequence: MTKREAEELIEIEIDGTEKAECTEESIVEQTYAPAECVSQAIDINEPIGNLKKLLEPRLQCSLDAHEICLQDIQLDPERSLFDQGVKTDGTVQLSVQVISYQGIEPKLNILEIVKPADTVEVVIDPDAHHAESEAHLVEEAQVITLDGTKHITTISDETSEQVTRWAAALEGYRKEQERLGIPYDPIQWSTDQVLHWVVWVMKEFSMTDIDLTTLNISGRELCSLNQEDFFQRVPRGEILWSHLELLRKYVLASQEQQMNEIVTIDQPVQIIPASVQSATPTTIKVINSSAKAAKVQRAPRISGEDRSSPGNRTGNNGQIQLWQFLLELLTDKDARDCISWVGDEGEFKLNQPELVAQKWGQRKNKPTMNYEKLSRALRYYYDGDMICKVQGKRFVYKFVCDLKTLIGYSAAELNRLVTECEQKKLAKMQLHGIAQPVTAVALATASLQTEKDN
# How it was run: as §1
# ERG = molecular target: T4, ERG (Homo sapiens, UniProt P11308 1-479)
# T4 sequence: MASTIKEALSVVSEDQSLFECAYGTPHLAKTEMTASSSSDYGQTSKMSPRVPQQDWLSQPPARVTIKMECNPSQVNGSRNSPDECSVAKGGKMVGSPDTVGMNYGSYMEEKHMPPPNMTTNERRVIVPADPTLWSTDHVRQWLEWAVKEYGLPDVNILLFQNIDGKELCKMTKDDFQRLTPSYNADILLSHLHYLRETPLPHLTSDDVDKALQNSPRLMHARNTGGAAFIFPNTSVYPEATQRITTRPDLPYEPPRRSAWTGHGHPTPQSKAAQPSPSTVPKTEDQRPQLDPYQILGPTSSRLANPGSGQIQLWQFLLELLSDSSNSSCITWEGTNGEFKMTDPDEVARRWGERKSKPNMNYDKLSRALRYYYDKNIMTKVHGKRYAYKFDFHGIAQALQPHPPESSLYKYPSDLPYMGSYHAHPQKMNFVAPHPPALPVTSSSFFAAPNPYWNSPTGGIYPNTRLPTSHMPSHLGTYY
# How it was run: as §1
# ELF1 = ELF1 (Homo sapiens, UniProt P32519 1-619)
# How it was run: as §1
# EHF = molecular target: T5, EHF (Homo sapiens, UniProt Q9NZC4 1-300)
# T5 sequence: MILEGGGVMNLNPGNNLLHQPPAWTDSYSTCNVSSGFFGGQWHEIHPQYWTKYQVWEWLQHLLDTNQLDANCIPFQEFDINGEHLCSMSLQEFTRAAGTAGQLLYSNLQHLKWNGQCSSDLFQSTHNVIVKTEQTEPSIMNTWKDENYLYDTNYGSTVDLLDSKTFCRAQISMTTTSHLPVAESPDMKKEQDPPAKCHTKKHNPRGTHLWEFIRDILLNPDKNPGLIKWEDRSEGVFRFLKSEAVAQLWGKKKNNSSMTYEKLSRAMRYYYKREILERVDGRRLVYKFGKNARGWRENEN
# How it was run: as §1
# SPI1 = SPI1 (Homo sapiens, UniProt P17947 1-270)
# How it was run: as §1
# SPIB = SPIB (Homo sapiens, UniProt Q01892 1-262)
# How it was run: as §1
# ELK3 = molecular target: T6, ELK3 (Homo sapiens, UniProt P41970 1-407)
# T6 sequence: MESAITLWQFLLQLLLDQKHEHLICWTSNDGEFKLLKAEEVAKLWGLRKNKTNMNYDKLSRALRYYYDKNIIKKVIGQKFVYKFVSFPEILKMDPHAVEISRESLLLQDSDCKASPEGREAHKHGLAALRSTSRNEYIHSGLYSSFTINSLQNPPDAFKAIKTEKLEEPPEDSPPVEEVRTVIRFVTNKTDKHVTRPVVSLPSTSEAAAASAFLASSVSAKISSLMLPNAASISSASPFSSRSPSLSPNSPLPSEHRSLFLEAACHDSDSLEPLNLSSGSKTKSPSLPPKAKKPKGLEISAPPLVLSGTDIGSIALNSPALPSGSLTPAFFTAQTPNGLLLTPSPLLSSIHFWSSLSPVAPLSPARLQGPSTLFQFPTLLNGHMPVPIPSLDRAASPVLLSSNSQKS
# How it was run: as §1
# SPIB, sequence (Q01892 whole entry): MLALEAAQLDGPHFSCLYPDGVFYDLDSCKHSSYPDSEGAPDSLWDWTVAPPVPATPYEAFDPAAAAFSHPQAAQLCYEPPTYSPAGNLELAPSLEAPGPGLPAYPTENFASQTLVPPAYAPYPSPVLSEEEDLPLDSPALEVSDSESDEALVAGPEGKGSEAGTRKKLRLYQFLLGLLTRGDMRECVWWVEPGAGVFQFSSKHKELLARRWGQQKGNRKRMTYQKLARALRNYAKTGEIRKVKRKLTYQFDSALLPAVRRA
# ELF1, sequence (P32519 whole entry): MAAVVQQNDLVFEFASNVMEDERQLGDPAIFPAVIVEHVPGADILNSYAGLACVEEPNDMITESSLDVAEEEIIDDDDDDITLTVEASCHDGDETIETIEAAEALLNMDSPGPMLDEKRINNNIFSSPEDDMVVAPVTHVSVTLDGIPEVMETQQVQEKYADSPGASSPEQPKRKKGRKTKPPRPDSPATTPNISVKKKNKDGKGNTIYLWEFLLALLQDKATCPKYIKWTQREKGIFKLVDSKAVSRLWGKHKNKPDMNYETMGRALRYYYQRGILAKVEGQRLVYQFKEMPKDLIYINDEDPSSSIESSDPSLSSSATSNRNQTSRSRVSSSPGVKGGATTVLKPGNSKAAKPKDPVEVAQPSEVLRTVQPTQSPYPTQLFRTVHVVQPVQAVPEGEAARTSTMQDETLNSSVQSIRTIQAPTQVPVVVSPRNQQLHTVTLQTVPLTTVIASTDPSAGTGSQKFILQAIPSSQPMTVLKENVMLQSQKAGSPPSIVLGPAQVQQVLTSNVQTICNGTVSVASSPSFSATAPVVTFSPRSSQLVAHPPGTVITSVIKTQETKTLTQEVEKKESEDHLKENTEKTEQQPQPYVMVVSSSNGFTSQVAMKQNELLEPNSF
Sequence,binding signal (FLI1),binding signal (ELK1),binding signal (GABPA),binding signal (ERG),binding signal (ELF1),binding signal (EHF),binding signal (SPI1),binding signal (SPIB),binding signal (ELK3)
TGGCAT,"1.23 fold enrichment (6-mer frequency, TF over GST control)","1.2 fold enrichment (6-mer frequency, TF over GST control)","1.2 fold enrichment (6-mer frequency, TF over GST control)","1.14 fold enrichment (6-mer frequency, TF over GST control)","1.17 fold enrichment (6-mer frequency, TF over GST control)","1.12 fold enrichment (6-mer frequency, TF over GST control)","1.11 fold enrichment (6-mer frequency, TF over GST control)","1.07 fold enrichment (6-mer frequency, TF over GST control)","1.13 fold enrichment (6-mer frequency, TF over GST control)"
TACTAC,"1.29 fold enrichment (6-mer frequency, TF over GST control)","1.35 fold enrichment (6-mer frequency, TF over GST control)","1.31 fold enrichment (6-mer frequency, TF over GST control)","1.24 fold enrichment (6-mer frequency, TF over GST control)","1.39 fold enrichment (6-mer frequency, TF over GST control)","1.36 fold enrichment (6-mer frequency, TF over GST control)","1.2 fold enrichment (6-mer frequency, TF over GST control)","1.41 fold enrichment (6-mer frequency, TF over GST control)","1.2 fold enrichment (6-mer frequency, TF over GST control)"
AAACAT,"1.53 fold enrichment (6-mer frequency, TF over GST control)","1.4 fold enrichment (6-mer frequency, TF over GST control)","1.49 fold enrichment (6-mer frequency, TF over GST control)","1.37 fold enrichment (6-mer frequency, TF over GST control)","1.5 fold enrichment (6-mer frequency, TF over GST control)","1.43 fold enrichment (6-mer frequency, TF over GST control)","1.36 fold enrichment (6-mer frequency, TF over GST control)","1.48 fold enrichment (6-mer frequency, TF over GST control)","1.46 fold enrichment (6-mer frequency, TF over GST control)"
AATGTA,"1.19 fold enrichment (6-mer frequency, TF over GST control)","1.09 fold enrichment (6-mer frequency, TF over GST control)","1.1 fold enrichment (6-mer frequency, TF over GST control)","1.17 fold enrichment (6-mer frequency, TF over GST control)","1.16 fold enrichment (6-mer frequency, TF over GST control)","1.22 fold enrichment (6-mer frequency, TF over GST control)","1.12 fold enrichment (6-mer frequency, TF over GST control)","1.2 fold enrichment (6-mer frequency, TF over GST control)","1.17 fold enrichment (6-mer frequency, TF over GST control)"
GATTCA,"1.11 fold enrichment (6-mer frequency, TF over GST control)","1.15 fold enrichment (6-mer frequency, TF over GST control)","1.17 fold enrichment (6-mer frequency, TF over GST control)","1.11 fold enrichment (6-mer frequency, TF over GST control)","1.17 fold enrichment (6-mer frequency, TF over GST control)","1.18 fold enrichment (6-mer frequency, TF over GST control)","1.16 fold enrichment (6-mer frequency, TF over GST control)","1.04 fold enrichment (6-mer frequency, TF over GST control)","1.1 fold enrichment (6-mer frequency, TF over GST control)"
AAACAA,"1.24 fold enrichment (6-mer frequency, TF over GST control)","1.33 fold enrichment (6-mer frequency, TF over GST control)","1.2 fold enrichment (6-mer frequency, TF over GST control)","1.38 fold enrichment (6-mer frequency, TF over GST control)","1.28 fold enrichment (6-mer frequency, TF over GST control)","1.26 fold enrichment (6-mer frequency, TF over GST control)","1.32 fold enrichment (6-mer frequency, TF over GST control)","1.21 fold enrichment (6-mer frequency, TF over GST control)","1.36 fold enrichment (6-mer frequency, TF over GST control)"
GATGAT,"1.34 fold enrichment (6-mer frequency, TF over GST control)","1.37 fold enrichment (6-mer frequency, TF over GST control)","1.35 fold enrichment (6-mer frequency, TF over GST control)","1.33 fold enrichment (6-mer frequency, TF over GST control)","1.32 fold enrichment (6-mer frequency, TF over GST control)","1.44 fold enrichment (6-mer frequency, TF over GST control)","1.28 fold enrichment (6-mer frequency, TF over GST control)","1.33 fold enrichment (6-mer frequency, TF over GST control)","1.34 fold enrichment (6-mer frequency, TF over GST control)"
TTTTTG,"1.43 fold enrichment (6-mer frequency, TF over GST control)","1.29 fold enrichment (6-mer frequency, TF over GST control)","1.38 fold enrichment (6-mer frequency, TF over GST control)","1.33 fold enrichment (6-mer frequency, TF over GST control)","1.4 fold enrichment (6-mer frequency, TF over GST control)","1.27 fold enrichment (6-mer frequency, TF over GST control)","1.54 fold enrichment (6-mer frequency, TF over GST control)","1.5 fold enrichment (6-mer frequency, TF over GST control)","1.4 fold enrichment (6-mer frequency, TF over GST control)"
